The values below come from PubChem BioAssay (Tox21).

Records with an inconclusive call do not appear. Activity calls are given as the source filed them. The call rests on the fitted dose curve; in most records, active means well fitted activation curve with a large enough effect in the repeat runs; inconclusive means weak or mixed curves; inactive means flat fitted curve, though single readings scatter.
On the % scale 0 is the no-effect control and ±100 the full control effect; potency means the concentration at half of the fitted maximal effect.

The test in a line: A CellTox Green Cytotoxicity Assay to monitor cytotoxicity in HEK293 cells - 24 hour (AID 1224875). Further: nearly all actives have a fitted effect of over 45% in size. The conditions noted are these: CellTox Green fluorescence; series mostly up to 76.8 µM; activity change: at the top concentration. The gist of the method: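 Seeding of HEK293 cells together with cytotoxicity dye preceded a 5 h incubation at 37 C/5% CO2. Test compounds in DMSO were then added and fluorescence monitored across 40 h.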
Turning to `CCC(=O)CC(C)CC` (centres undefined), the activity change is 8.11% [at 0.29 µM, hits give high values] (inactive).
With `C=C/C=C/C=C/CCCCC`, the activity change is 1.62% [at 15.8 µM, hits give high values] (inactive).
The same measure, in the same setting: next, `Oc1c(Br)cc(Br)c2cccnc12`: -1.67% [at 35.3 µM, hits give high values] (inactive); `CCCCCCCC/C=C\CCCCCCCC(=O)NCc1ccc(O)c(OC)c1`: 9.03% [at 35.3 µM, hits give high values] (inactive).
As to `CCCOc1sc(C(=O)N2CCC(c3cc(CN)ccc3F)CC2)c(C)c1Br`, the Potency is 22.5 µM (active).
In the case of `O=S(O)O`, the activity change is -0.851% [at 15.8 µM, hits give high values] (inactive).
On the same count and under the same terms, next, `NCCCCCCNCCCCCCN`: -5.13% (inactive); `C=CC/C=C/C/C=C/C/C=C/C`: 15.2% (inactive).
Same read-out and setting: next, `C=CCCCCCCC=C`: -1.01% (inactive); `CCCCN(C)C`: 12.9% (inactive).
With `CC(NCCC(c1ccccc1)c1ccccc1)c1ccccc1` (centres undefined), the Potency is 21.3 µM (active).
Regarding `CCCCCCCCCCCCCCCC`, the “activity change” value was -7.24% (inactive).
Regarding `CCc1cccc(CC)c1NC(=O)C(=O)O`, the “activity change” value was 13.7% (inactive).
Still for that read-out and setting: in the case of `O=C1OC(OC(=O)c2cccnc2Nc2cccc(C(F)(F)F)c2)c2ccccc21` (centres undefined) it was -5.68% [at 35.3 µM, hits give high values] (inactive).
Consider `CN1[C@@H]2CC[C@H]1CC(OC(=O)C(CO)c1ccccc1)C2` (some centres undefined), for which the Potency entry is “inactive”.
Turning to `CC(COC(=O)c1ccccc1)OC(=O)c1ccccc1` (centres undefined), the “activity change” value was 2.15% (inactive).
`CCOC(=O)CN`: the “activity change” value was -7.01% (inactive).
Same read-out and setting: in the case of `COC(=O)CC(C)CCC=C(C)C` (centres undefined) it was -2.43% (inactive); in that of `CCCCCCCC(=O)OCC`, 6.75% (inactive); in that of `CCOC(/C=C(\C)CCC=C(C)C)OCC`, -8.11% (inactive).
For the molecule `CCC1CCCCC1`, the “activity change” value was 1.81% (inactive).
Consider `CCCCCCCCCCCCCCNCCO`, for which the Potency was 19 µM (active).
Turning to `O=C1c2c(O)ccc(O)c2C(=O)c2c(NCCNCCO)ccc(NCCNCCO)c21`, the “activity change” value is -55.2% [at 35.3 µM, hits give high values] (inactive).
As for `Cc1c(-c2ccc(O)cc2)n(Cc2ccc(OCCN3CCCCCC3)cc2)c2ccc(O)cc12`, the Potency was 21.3 µM (active).
